# In PubChem BioAssay (Tox21):
# Values without a mark were called inactive. Records with an inconclusive call do not appear. Where a call stands in place of a potency, no number is given. The source made the active and inactive calls. Unless noted, the call rests on the fitted dose curve.
# Legend:
# [1] = Nuclear factor erythroid 2-related factor 2/antioxidant responsive element (Nrf2/ARE) small molecule agonists: qHTS cell viability counter screen in human keratinocytes (AID 1919968; active means well fitted curve in the direction sought with a large enough effect in the repeat runs; an effect the other way counts as inactive or inconclusive; further: nearly all actives have a fitted effect of over 55% in size; further: potency means the concentration at half of the fitted maximal effect)
# In short: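 KeratinoSens HaCaT cells, 1,500/well, preincubated 5 h, then exposed to compounds in DMSO for 23 h at 37 C/5% CO2. Viability read as CellTiter-Fluor fluorescence after 1 h, in the same wells as the ARE-luciferase read.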
# [2] = target: Gonadotropin-releasing hormone receptor (Homo sapiens) (UniProt P30968); test: Human gonadotropin-releasing hormone receptor (GnRHR) small molecule agonists, calcium flux assay in GnRHR-HEK293 cells (AID 1920063); further: nearly all actives have a fitted effect of over 35% in size
# Chain of Gonadotropin-releasing hormone receptor (Homo sapiens) (P30968 whole entry, looked up): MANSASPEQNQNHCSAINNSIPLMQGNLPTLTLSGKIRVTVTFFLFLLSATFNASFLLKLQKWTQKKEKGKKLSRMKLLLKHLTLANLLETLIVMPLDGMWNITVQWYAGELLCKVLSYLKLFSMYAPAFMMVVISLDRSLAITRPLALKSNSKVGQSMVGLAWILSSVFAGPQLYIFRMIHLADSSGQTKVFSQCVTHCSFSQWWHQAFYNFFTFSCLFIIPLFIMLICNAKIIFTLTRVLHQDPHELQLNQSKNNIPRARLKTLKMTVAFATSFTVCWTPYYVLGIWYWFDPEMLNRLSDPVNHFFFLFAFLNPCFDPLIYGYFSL
# In short: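 HEK293 cells stably expressing human GnRHR were dye-loaded for 1 h at 37 C. Compound was added in agonist mode and fluorescence (Ex/Em 480/540) recorded kinetically for 3 min. Fifteen concentrations, triplicates.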
# [3] = target: KiSS-1 receptor (Homo sapiens) (UniProt Q969F8); test: Human kisspeptin (KISS1R) small molecule agonists, calcium flux assay in KISS1R-HEK293 cells (AID 1920064; active means well fitted curve in the direction sought with a large enough effect in the repeat runs; an effect the other way counts as inactive or inconclusive)
# Chain of KiSS-1 receptor (Homo sapiens) (Q969F8 whole entry, looked up): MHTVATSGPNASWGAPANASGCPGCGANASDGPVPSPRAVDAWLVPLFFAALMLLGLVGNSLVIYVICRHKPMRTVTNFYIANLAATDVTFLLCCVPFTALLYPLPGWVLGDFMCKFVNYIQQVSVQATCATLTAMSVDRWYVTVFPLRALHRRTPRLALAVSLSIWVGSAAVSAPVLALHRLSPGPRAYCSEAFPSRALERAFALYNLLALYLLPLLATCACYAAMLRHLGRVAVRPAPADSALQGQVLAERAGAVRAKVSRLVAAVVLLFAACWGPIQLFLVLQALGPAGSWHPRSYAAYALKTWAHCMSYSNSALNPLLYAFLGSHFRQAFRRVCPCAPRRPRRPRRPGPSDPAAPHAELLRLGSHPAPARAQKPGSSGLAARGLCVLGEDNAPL
# In short: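 HEK293 cells stably expressing human KISS1R were loaded with calcium dye for 1 h at 37 C, then given compound; fluorescence (Ex/Em 480/540) was read kinetically for 3 min. Fifteen concentrations, triplicate.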
# [4] = G protein-coupled receptor (GPCR) small molecule agonists, calcium flux assay: HEK293 wild type cell line counter screen (AID 1920065)
# In short: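 Wild-type HEK293 cells plated 18 h, loaded with calcium dye 1 h at 37 C, then compounds added in agonist mode (ATP as positive control). Kinetic fluorescence Ex/Em 480/540 recorded 3 min at 1 sec intervals; 15 concentrations, triplicate.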
# [5] = p53 small molecule agonists, cell-based qHTS assay with human liver microsomes (AID 1963577);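 further: p53 response element beta-lactamase reporter cells with liver microsomes plus NADPH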
# In short: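 HLM-supplemented p53RE-bla reporter assay: 16 h compound exposure at 37 C, microsomes and NADPH each 0.5 mg/mL final, read by fluorescence intensity.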
# [6] = p53 small molecule agonists, cell-based qHTS assay with rat liver microsomes (AID 1963578)
# In short: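 Quantitative HTS of the Tox21 10K library: p53RE-bla cells, rat liver microsomes plus NADPH at 0.5 mg/mL final each, 16 h at 37 C, beta-lactamase fluorescence detection.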
# [7] = p53 small molecule agonists, cell-based qHTS assay with human liver microsomes: qHTS cell viability counter screen (AID 1963579); further: nearly all actives have a fitted effect of over 45% in size
# In short: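 Viability of p53RE-bla cells is measured as CellTiter-Glo luminescence following a 16 h, 37 C incubation with compound, liver microsomes from human donors and NADPH.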
# [8] = p53 small molecule agonists, cell-based qHTS assay with rat liver microsomes: qHTS cell viability counter screen (AID 1963580); further: nearly all actives have a fitted effect of over 45% in size; further: potency means the concentration at half of the fitted maximal effect
# In short: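 Viability is assessed in parallel with the p53 reporter read: HCT-116 p53RE-bla cells receive compounds plus rat microsomes and NADPH (0.5 mg/mL final apiece), incubate 16 h at 37 C, and then CellTiter-Glo luminescence is recorded.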
# [9] = p53 small molecule agonists, cell-based qHTS assay: qHTS cell viability counter screen (AID 1963581); further: nearly all actives have a fitted effect of over 45% in size; further: potency means the concentration at half of the fitted maximal effect
# In short: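 p53RE-bla HCT-116 cells, compounds added 5 h after plating and incubated 16 h at 37 C. Cytotoxicity measured in the same wells as intracellular ATP by CellTiter-Glo luminescence after 30 min at room temperature.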
# [10] = p53 small molecule agonists, cell-based qHTS assay (AID 1963582; active means well fitted activation curve with a large enough effect in the signal ratio in the repeat runs, not every such curve was filed as active; the % refers to the signal ratio)
# In short: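 p53RE-bla reporter cells, compounds added in DMSO after 5 h plating, incubated 16 h at 37 C. Beta-lactamase read via 2 h room-temperature LiveBLAzer B/G FRET substrate, fluorescence intensity.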
# [11] = target: 5-hydroxytryptamine receptor 2A (Homo sapiens) (UniProt P28223); test: 5-hydroxytryptamine receptor 2A (HTR2A) small molecule antagonists, cell-based qHTS assay (AID 1963586); further: nearly all actives have a fitted effect of over 45% in size; further: potency means the concentration at half of the fitted maximal effect
# Chain of 5-hydroxytryptamine receptor 2A (Homo sapiens) (P28223 whole entry, looked up): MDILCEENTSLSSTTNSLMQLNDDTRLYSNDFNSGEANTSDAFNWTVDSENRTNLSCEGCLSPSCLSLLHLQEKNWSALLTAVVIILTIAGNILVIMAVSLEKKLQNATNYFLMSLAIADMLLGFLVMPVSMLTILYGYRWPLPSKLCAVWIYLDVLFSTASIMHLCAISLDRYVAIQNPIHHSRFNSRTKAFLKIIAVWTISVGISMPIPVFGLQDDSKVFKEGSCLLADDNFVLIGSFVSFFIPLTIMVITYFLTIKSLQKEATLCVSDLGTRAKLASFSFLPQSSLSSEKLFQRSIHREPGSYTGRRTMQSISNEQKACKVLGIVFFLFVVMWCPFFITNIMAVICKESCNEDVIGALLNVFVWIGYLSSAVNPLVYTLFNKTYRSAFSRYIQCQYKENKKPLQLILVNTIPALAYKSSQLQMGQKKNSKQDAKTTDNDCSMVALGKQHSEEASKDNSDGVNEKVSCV
# In short: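 Antagonist-mode intracellular calcium assay: DOI (4 nM) added after 5 min compound pre-incubation at room temperature to dye-loaded HTR2A-CHO cells. Fluorescence followed for 3 min, sampled every second.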
# [12] = target: 5-hydroxytryptamine receptor 2A (Homo sapiens) (UniProt P28223); test: 5-hydroxytryptamine receptor 2A (HTR2A) small molecule agonists, cell-based qHTS assay (AID 1963587); further: nearly all actives have a fitted effect of over 30% in size; further: potency means the concentration at half of the fitted maximal effect
# In short: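 CHO cells stably expressing human HTR2A, plated 18 h, loaded with calcium dye 1 h at 37 C. Agonist mode: compounds added and intracellular calcium fluorescence recorded kinetically for 2 min at 1 sec intervals.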
# [13] = target: Muscarinic acetylcholine receptor M1 (Homo sapiens) (UniProt P11229); test: Cholinergic receptor muscarinic 1 (CHRM1) small molecule antagonists, cell-based qHTS assay (AID 1963588); further: nearly all actives have a fitted effect of over 40% in size
# Chain of Muscarinic acetylcholine receptor M1 (Homo sapiens) (P11229 whole entry, looked up): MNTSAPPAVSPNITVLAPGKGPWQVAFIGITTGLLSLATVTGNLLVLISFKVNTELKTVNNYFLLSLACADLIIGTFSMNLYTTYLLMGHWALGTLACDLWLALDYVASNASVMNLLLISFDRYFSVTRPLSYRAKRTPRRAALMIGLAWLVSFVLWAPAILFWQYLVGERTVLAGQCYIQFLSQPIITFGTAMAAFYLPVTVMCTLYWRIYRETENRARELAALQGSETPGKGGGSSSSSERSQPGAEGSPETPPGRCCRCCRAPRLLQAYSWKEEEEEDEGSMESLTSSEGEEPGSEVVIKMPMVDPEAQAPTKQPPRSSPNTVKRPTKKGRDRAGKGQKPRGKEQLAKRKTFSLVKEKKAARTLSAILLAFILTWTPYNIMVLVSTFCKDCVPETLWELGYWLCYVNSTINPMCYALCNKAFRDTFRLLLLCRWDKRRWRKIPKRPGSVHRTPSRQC
# In short: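 CHRM1-CHO calcium-flux assay, antagonist mode. Cells were seeded 18 h, dye-loaded 1 h at 37 C and given compound for 5 min at RT, then acetylcholine was added at 50nM. FDSS fluorescence was read 3 min; 15 concentrations, three runs.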
# [14] = target: Muscarinic acetylcholine receptor M1 (Homo sapiens) (UniProt P11229); test: Cholinergic receptor muscarinic 1 (CHRM1) small molecule agonists, cell-based qHTS assay (AID 1963589); further: nearly all actives have a fitted effect of over 35% in size
# In short: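 CHO cells stably expressing human CHRM1 were loaded with calcium dye for 1 h at 37 C, then compound was added in agonist mode. Intracellular calcium fluorescence was followed kinetically at 1 s intervals. Fifteen concentrations were tested in three independent runs.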
# [15] = cAMP Responsive Elements (CRE) small molecule agonists, cell-based qHTS assay (AID 1963590)
# In short: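 CRE-bla HEK 293T cells, 2,000/well in DMEM with 10% dialyzed FBS and 25 mM HEPES, pre-incubated 18 h at 37 C, then exposed to compound 3 h at 37 C. Beta-lactamase reporter read with LiveBLAzer B/G FRET substrate after 2 h at room temperature.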
# [16] = target: Beta-2 adrenergic receptor (Homo sapiens) (UniProt P07550); test: Adrenergic beta2 receptor (ADRB2) small molecule antagonists, cell-based qHTS assay (AID 1963592); further: series mostly up to about 92 µM; nearly all actives have a fitted effect of over 50% in size
# Chain of Beta-2 adrenergic receptor (Homo sapiens) (P07550 whole entry, looked up): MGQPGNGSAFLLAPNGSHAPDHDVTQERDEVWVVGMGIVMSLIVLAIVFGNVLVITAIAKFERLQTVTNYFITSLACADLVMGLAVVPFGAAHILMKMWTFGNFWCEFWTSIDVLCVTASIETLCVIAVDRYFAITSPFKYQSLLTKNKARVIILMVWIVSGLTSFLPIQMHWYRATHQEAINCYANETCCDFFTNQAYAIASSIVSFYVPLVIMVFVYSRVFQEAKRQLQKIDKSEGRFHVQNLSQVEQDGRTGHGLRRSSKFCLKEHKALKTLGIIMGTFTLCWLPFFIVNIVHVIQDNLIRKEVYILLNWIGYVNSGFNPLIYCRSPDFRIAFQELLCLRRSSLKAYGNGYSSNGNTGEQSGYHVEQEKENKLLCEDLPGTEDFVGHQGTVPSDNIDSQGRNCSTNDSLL
# In short: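 Cells (CHO, stable ADRB2 overexpression) incubated 18-20hr at 37C; compounds added from DMSO; agonist mix (1nM isoproterenol, 100uM IBMX, 25uM Ro-20-1724) added; 0.5hr RT; d2-cAMP and anti-cAMP-cryptate added; 1hr RT; 665/615 nm read.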
# [17] = target: D(2) dopamine receptor (Homo sapiens) (UniProt P14416); test: Dopamine D2 receptor (DRD2) small molecule agonists, cell-based qHTS assay (AID 1963594); further: nearly all actives have a fitted effect of over 35% in size; further: potency means the concentration at half of the fitted maximal effect
# Chain of D(2) dopamine receptor (Homo sapiens) (P14416 whole entry, looked up): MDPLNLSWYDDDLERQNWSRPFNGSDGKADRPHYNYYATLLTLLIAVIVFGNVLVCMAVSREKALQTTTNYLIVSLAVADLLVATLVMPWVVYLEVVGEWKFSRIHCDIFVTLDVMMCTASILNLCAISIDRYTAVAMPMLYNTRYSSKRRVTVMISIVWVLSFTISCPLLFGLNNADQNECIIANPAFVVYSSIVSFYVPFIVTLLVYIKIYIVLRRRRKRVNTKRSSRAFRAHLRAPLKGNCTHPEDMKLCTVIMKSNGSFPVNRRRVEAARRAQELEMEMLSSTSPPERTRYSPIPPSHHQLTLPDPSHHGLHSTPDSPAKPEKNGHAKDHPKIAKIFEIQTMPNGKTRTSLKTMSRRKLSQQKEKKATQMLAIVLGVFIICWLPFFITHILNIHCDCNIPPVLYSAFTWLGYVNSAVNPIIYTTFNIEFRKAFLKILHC
# In short: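 HEK293 cells stably expressing human DRD2, pre-treated with PDE inhibitor Ro20-1724 (0.1 mM final) and compound 10 min at room temperature, then stimulated with NKH477 (200nM […]) for 30 min. cAMP read by HTRF (665/620 nm).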
# [18] = target: D(2) dopamine receptor (Homo sapiens) (UniProt P14416); test: Dopamine D2 receptor (DRD2) small molecule antagonists, cell-based qHTS assay (AID 1963595; active means well fitted inhibition curve with a large enough effect in the signal ratio in the repeat runs, with a control signal flat; the % refers to the signal ratio)
# In short: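 Antagonism was scored as restored cAMP in HEK293-DRD2 cells. These cells were stimulated with 200 nM NKH477 and 12 nM quinpirole for 30 min at room temperature, in the presence of 0.1 mM Ro20-1724.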
# [19] = Nuclear factor erythroid 2-related factor 2/antioxidant responsive element (Nrf2/ARE) small molecule agonists: luciferase reporter gene qHTS assay in human keratinocytes (AID 1919969); further: nearly all actives have a fitted effect of over 35% in size
# [20] = cAMP Responsive Elements (CRE) small molecule antagonists, cell-based qHTS assay (AID 1963591; active means well fitted inhibition curve with a large enough effect in the signal ratio in the repeat runs, not every such curve was filed as active; the % refers to the signal ratio)
# In short: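 CRE-bla HEK293T cells plated 18 h, then given compound plus NKH477 at 0.25 uM final for 3 h at 37C. Beta-lactamase reporter read with LiveBLAzer B/G FRET substrate after 2 h at room temperature.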
Compound,Potency [1],Potency [2],Potency [3],Potency [4],Potency [5],Potency [6],Potency [7],Potency [8],Potency [9],Potency [10],Potency [11],Potency [12],Potency [13],Potency [14],Potency [15],Potency [16],Potency [17],Potency [18],Potency [19],Potency [20]
CCCCCCCCCCCCN(C)C,inactive,inactive,inactive,inactive,inactive,inactive,inactive,inactive,inactive,inactive,inactive,inactive,inactive,inactive,inactive,inactive,inactive,inactive,,
Cc1ccccc1,inactive,,,,inactive,inactive,inactive,inactive,inactive,inactive,,,,,,,,,inactive,
O=C(O)C(Br)CBr (configuration not stated),inactive,,,inactive,inactive,inactive,inactive,,inactive,inactive,inactive,inactive,inactive,inactive,inactive,inactive,inactive,inactive,inactive,
CCCN(CCC)CCc1c[nH]c2ccccc12,inactive,inactive,inactive,inactive,inactive,inactive,inactive,inactive,inactive,inactive,0.0131 µM (active),0.0043 µM (active),inactive,inactive,inactive,inactive,21.4 µM (active),inactive,,inactive
CCOc1nc(C(Cl)(Cl)Cl)ns1,inactive,inactive,inactive,inactive,inactive,inactive,inactive,inactive,inactive,inactive,,inactive,inactive,inactive,inactive,inactive,,inactive,,inactive
CCC#N,inactive,,inactive,,,,inactive,inactive,inactive,,inactive,inactive,,inactive,inactive,inactive,inactive,inactive,inactive,inactive
Clc1ccc(C(Cl)(Cl)Cl)cc1Cl,inactive,inactive,inactive,inactive,inactive,inactive,inactive,inactive,inactive,inactive,inactive,inactive,inactive,inactive,inactive,inactive,inactive,inactive,,inactive
CC(Cc1ccccc1)N(C)Cc1ccco1 (configuration not stated),inactive,inactive,inactive,inactive,inactive,inactive,inactive,inactive,inactive,inactive,,inactive,,,inactive,inactive,inactive,inactive,,inactive
ClSC(Cl)(Cl)Cl,inactive,,inactive,,,,inactive,,inactive,,inactive,inactive,inactive,,inactive,inactive,inactive,inactive,inactive,inactive
C[C@H]1[C@@H]2Cc3ccc(O)cc3[C@@]1(C)CCN2C,inactive,inactive,inactive,inactive,inactive,inactive,,,inactive,,inactive,inactive,,inactive,inactive,inactive,inactive,inactive,,inactive
O=[N+]([O-])c1cc(C(F)(F)F)c(Cl)c([N+](=O)[O-])c1Cl,24.3 µM (active),inactive,inactive,inactive,inactive,inactive,,36.3 µM (active),16.2 µM (active),,inactive,inactive,inactive,,,inactive,inactive,inactive,,
CC(C)C(=O)Cl,inactive,inactive,inactive,inactive,inactive,,inactive,inactive,,inactive,inactive,inactive,inactive,inactive,inactive,inactive,inactive,inactive,,inactive
CO/N=C(/C(=O)OC)c1ccccc1COc1ccccc1C,inactive,inactive,inactive,inactive,inactive,inactive,inactive,inactive,inactive,,inactive,inactive,inactive,inactive,,inactive,inactive,inactive,,
